# Experimental data: PubChem BioAssay
# The source made the active and inactive calls.
# Assay: budding yeast growth changes without added modifier – OD600, strain BY4716, 24 h, basal condition, primary screen (AID 1173)
# Conditions: S. cerevisiae BY4716 growth, OD600, 24 h; higher = more signal, called active from +8 up or from −8 down
row,SMILES,z-score
1,O=C1NC(=O)C2C1C=CC(C(O)c1cc(C(F)(F)F)cc(C(F)(F)F)c1)N2Nc1ccccn1 (stereo not given),0.885 (inactive)
2,CC1CC/C=C\[C@H]2OC34C=CCN(Cc5ccccc5)C(=O)[C@H]3N(CCCO)C(=O)[C@@H]4C2C(=O)O1 (stereo not given in full),-0.739 (inactive)
3,C=C(CC1([C@@H](NP(=O)(c2ccccc2)c2ccccc2)[C@H]2C[C@@H]2CCCC)CC1)c1ccccc1,1.06 (inactive)
4,CC(C)N1C(=O)c2ccccc2[C@](C)(C(=O)NCCN2CCOCC2)[C@@H]1c1ccc(CO)cc1,0.567 (inactive)
5,[N-]=[N+]=NCc1ccccc1[C@@H]1OC(c2ccc(OCCCO)cc2)=N[C@]1(Cc1ccccc1)C(=O)NCC(O)CO (stereo not given in full),-0.293 (inactive)
6,Cc1ccc(S[C@]2(C(=O)NCCCN(C)C)CC(=O)N(Cc3ccccc3C(F)(F)F)[C@@H]2c2ccc(CO)cc2)cc1,-0.362 (inactive)
7,[N-]=[N+]=Nc1ccccc1[C@@H]1OC(c2ccc(OCCCO)cc2)=N[C@]1(Cc1ccccc1)C(=O)N1CCOCC1,-0.294 (inactive)
8,Cc1nc2cc(Br)ccc2c(=O)o1,-0.691 (inactive)
9,CC1CC/C=C\[C@H]2OC34C=CCN(C(C)(C)C)C(=O)[C@H]3N(C(C)CO)C(=O)[C@@H]4C2C(=O)O1 (stereo not given in full),-0.623 (inactive)
10,C=CCOC(=O)[C@@H]1[C@H]2C(=O)O[C@H](c3ccccc3)[C@H](c3ccccc3)N2[C@H](c2ccc(OCCOC(=O)[C@H]3C[C@H]4C(=O)N5CCC[C@H]5C(=O)N4[C@H]3c3ccc(O)cc3)cc2)[C@@]12C(=O)Nc1ccc(I)cc12,0.148 (inactive)
11,C=C(/C(=C/C[C@H](OC(C)=O)c1ccccc1OCCO)c1cnc2ccccc2c1)C(C)C,0.323 (inactive)
12,CCCCN1CC=CC23O[C@@H]4C=CCCOC(=O)C4[C@H]2C(=O)N(CCCCCCO)[C@@H]3C1=O (stereo not given in full),0.254 (inactive)
13,COc1ccc(C#Cc2ccc3c(c2)[C@]2(C(=O)N3)[C@H](C(=O)NC[C@H](O)c3ccccc3)[C@H]3C(=O)O[C@H](c4ccccc4)[C@H](c4ccccc4)N3[C@@H]2c2ccc(O)cc2)cc1,-0.26 (inactive)
14,O=C(c1ccccc1)N1C(=O)[C@]2(COC(c3ccc(OCCCO)cc3)=N2)Cc2ccccc21,-1.67 (inactive)

# Assay: viability profiling in MM1S myeloma cells – cell-based, resazurin fluorescence, basal, 24 h, PK04 Diversity Set, profiling panel (AID 1174);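 also: MM1S multiple myeloma cell line; test concentration not given here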
# Conditions: higher = more signal, called active from +8 up or from −8 down
row,SMILES,z-score
1,C=CCN1C(=O)[C@@]2(Cc3ccccc31)N=C(c1ccc(OCCCO)cc1)O[C@H]2c1ccccc1,-2.21 (inactive)
2,CC(C)C(O)C1C=CC2C(=O)N(c3ccccc3)C(=O)C2N1Nc1ccc([N+](=O)[O-])cc1 (stereo not given),-0.413 (inactive)
3,COC(=O)[C@H](Cc1ccccc1)N[C@@H](/C=C/C1CC1)[C@H](O)Cc1ccccc1,0.488 (inactive)
4,O=C1O[C@H](c2ccccc2)[C@H](c2ccccc2)N2[C@H]1[C@@H](C(=O)N1CCCCCCC1)[C@]1(C(=O)Nc3ccc(C#CC4=CCCCC4)cc31)[C@H]2c1ccc(OCCO)cc1,0.241 (inactive)
5,CCOC(=O)C[C@H]1[C@H](OC(=O)c2ccc(C(=O)c3ccccc3)cc2)[C@@H](NC(=O)c2ccccc2)c2cc(OCCCO)ccc2N1C(=O)Cc1ccc(OC)cc1,0.399 (inactive)
6,COc1ccc([Si](C)(C)[C@H]2[C@H](CCO)O[C@@]3(C(=O)N(Cc4ccc(N(C=O)c5ccccc5)cc4)c4ccccc43)[C@@H]2C)cc1,-3.71 (inactive)
7,CC(C)c1ccc(NN2C(C(O)c3ccc(B(O)O)cc3)C=CC3C(=O)N(c4ccccc4)C(=O)C32)cc1 (stereo not given),-1.2 (inactive)
8,COc1ccc(CCNC(=O)[C@@]2(Sc3ccc(C)cc3)CC(=O)N(C3Cc4ccccc4C3)[C@@H]2c2ccc(CO)cc2I)cc1,-2.13 (inactive)
9,COCCOC(=O)N1C(=O)[C@@]2(c3ccccc31)[C@H](c1ccc(O)cc1)N1[C@H](c3ccccc3)[C@H](c3ccccc3)OC(=O)[C@H]1[C@@H]2C(=O)Nc1nc2ccccc2s1,-1.1 (inactive)
10,C=C(C(=O)CC[C@@H](OC(=O)c1cccnc1)c1ccccc1OCCO)C(C)C,-0.444 (inactive)
11,NCCCCCNC(=O)[C@@H]1C[C@@H]2C(=O)N[C@@H](Cc3ccccc3)C(=O)N2[C@@H]1c1ccc(O)cc1,-0.0591 (inactive)
12,CCCCCCc1nc(-c2ccc(OC)nc2)cc2c1[Si](C(C)C)(C(C)C)O[C@H]2c1ccccc1,0.0809 (inactive)
13,C[N+](C)(C)CCCCNC(=O)[C@@H]1C[C@@H]2C(=O)N[C@@H](Cc3ccccc3)C(=O)N2[C@@H]1c1cccc(OCCO)c1,0.548 (inactive)
14,COc1cc2c(cc1O)C(c1cccs1)N(C)CC2 (stereo not given),-1.55 (inactive)
15,C[C@@]1([C@@H](NC(=O)c2ccc(-c3ccccc3)cc2)c2ccc(Cl)cc2)C[C@H]1C1CCCCC1,-2.24 (inactive)
16,Cc1ccc(S[C@]2(C(=O)O)CC(=O)N(C(C)C)[C@@H]2c2ccc(CO)cc2I)cc1,-1.66 (inactive)
17,CN1C(=O)C2C=CC(C(O)C3CC=CCC3)N(N(c3ccccc3)c3ccccc3)C2C1=O (stereo not given),-1.17 (inactive)
18,O=C1NC(=O)C2C1C=CC(C(O)c1cccs1)N2Nc1ccc(Cl)cc1Cl (stereo not given),-0.597 (inactive)

row,SMILES,z-score
1,C=CCC(OC(C)=O)[C@@H]1[C@@H](N(Cc2ccc(-c3ccccc3)cc2)C(=O)Cc2ccc(OC)cc2)c2cc(OCCCO)ccc2N1C(=O)Cc1ccc2ccccc2c1 (stereo not given in full),-0.541 (inactive)
2,CC(C)C[C@@H]1NC(=O)[C@@H]2C[C@H](C(=O)NCc3ccc(F)cc3)[C@H](c3cccc(OCCO)c3)N2C1=O,0.279 (inactive)
3,C=CCC(OC(C)=O)[C@@H]1[C@@H](N(Cc2ccc(-c3ccccc3)cc2)C(=O)c2cccc3ccccc23)c2cc(OCCCO)ccc2N1C(=O)c1ccc(-c2ccccc2)cc1 (stereo not given in full),0.395 (inactive)
4,CCCC[C@H]1OB(O)C[C@H]2C1=C(COC)Cn1c(=O)n(-c3ccccc3)c(=O)n12,-0.228 (inactive)
5,O=C1NC(=O)C2C1C=CC(C(O)c1cc(C(F)(F)F)cc(C(F)(F)F)c1)N2Nc1ccccn1 (stereo not given),-1.27 (inactive)
6,CC1CC/C=C\[C@H]2OC34C=CCN(Cc5ccccc5)C(=O)[C@H]3N(CCCO)C(=O)[C@@H]4C2C(=O)O1 (stereo not given in full),0.0639 (inactive)
7,C=C(CC1([C@@H](NP(=O)(c2ccccc2)c2ccccc2)[C@H]2C[C@@H]2CCCC)CC1)c1ccccc1,1.07 (inactive)
8,CC(C)N1C(=O)c2ccccc2[C@](C)(C(=O)NCCN2CCOCC2)[C@@H]1c1ccc(CO)cc1,-0.139 (inactive)
9,[N-]=[N+]=NCc1ccccc1[C@@H]1OC(c2ccc(OCCCO)cc2)=N[C@]1(Cc1ccccc1)C(=O)NCC(O)CO (stereo not given in full),-0.869 (inactive)
10,Cc1ccc(S[C@]2(C(=O)NCCCN(C)C)CC(=O)N(Cc3ccccc3C(F)(F)F)[C@@H]2c2ccc(CO)cc2)cc1,0.515 (inactive)
11,[N-]=[N+]=Nc1ccccc1[C@@H]1OC(c2ccc(OCCCO)cc2)=N[C@]1(Cc1ccccc1)C(=O)N1CCOCC1,-1.6 (inactive)
12,Cc1nc2cc(Br)ccc2c(=O)o1,0.065 (inactive)
13,CC1CC/C=C\[C@H]2OC34C=CCN(C(C)(C)C)C(=O)[C@H]3N(C(C)CO)C(=O)[C@@H]4C2C(=O)O1 (stereo not given in full),-2.21 (inactive)
14,C=CCOC(=O)[C@@H]1[C@H]2C(=O)O[C@H](c3ccccc3)[C@H](c3ccccc3)N2[C@H](c2ccc(OCCOC(=O)[C@H]3C[C@H]4C(=O)N5CCC[C@H]5C(=O)N4[C@H]3c3ccc(O)cc3)cc2)[C@@]12C(=O)Nc1ccc(I)cc12,0.119 (inactive)
15,C=C(/C(=C/C[C@H](OC(C)=O)c1ccccc1OCCO)c1cnc2ccccc2c1)C(C)C,-1.09 (inactive)
16,CCCCN1CC=CC23O[C@@H]4C=CCCOC(=O)C4[C@H]2C(=O)N(CCCCCCO)[C@@H]3C1=O (stereo not given in full),-0.846 (inactive)
17,COc1ccc(C#Cc2ccc3c(c2)[C@]2(C(=O)N3)[C@H](C(=O)NC[C@H](O)c3ccccc3)[C@H]3C(=O)O[C@H](c4ccccc4)[C@H](c4ccccc4)N3[C@@H]2c2ccc(O)cc2)cc1,-2.61 (inactive)
18,O=C(c1ccccc1)N1C(=O)[C@]2(COC(c3ccc(OCCCO)cc3)=N2)Cc2ccccc21,-1.96 (inactive)
